CendR NRP1 mod: modulators of CendR peptide binding to NRP-1, primary screen, biochemical, fluorescence polarization, uHTS. Neuropilin-1 (Homo sapiens), O14786. FAM-RPARPAR peptide binding to NRP-1. inhibition, % at 25 µM. actives 0.85% (n = 360,000). AID 602438, 2012;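 active = inhibition or corrected inhibition above about 18%, plus a signal ratio from 0.5 to 1.5, limit read from the data, passing the limit was not always enough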
Fh CTSL1 inh: Fasciola hepatica cathepsin L1 inhibitors, primary screen, counter-screen for PFM18AAP inhibitor project, biochemical, QFRET, fluorogenic peptide substrate; recombinant F. hepatica cathepsin L1, Z-Leu-Arg-MCA fluorescence; inhibition, % at 5.96 µM; actives 0.49% (n = 300,000);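 active = inhibition above the mean of all tested compounds plus 3 SD, set per screening campaign, cut at about 17% in these data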;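 note: 0% = plate median of test compound wells and 100% = 1 µM Z-Phe-Ala-diazomethylketone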
Rpn11 block: Rpn11 (PSMD14) deubiquitinase inhibitors, primary screen, biochemical, fluorescence polarization, uHTS | 26S proteasome non-ATPase regulatory subunit 14 (Homo sapiens), O00487 | human 26S proteasome, Ub4-pepOG fluorescence polarization; 20S core pre-blocked with epoxomicin | inhibition, % at 20 µM | actives 0.59% (n = 360,000);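 active = inhibition at 20 µM, scaled to each plate's controls, above about 33%, limit read from the data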
HNF4A DNA FP: change in binding of human HNF4A to DNA, primary screen, biochemical, fluorescence polarization, FITC-DNA; Hepatocyte nuclear factor 4-alpha (Homo sapiens), P41235; 1 h; activity change, % at 10 µM; actives 0.3% (n = 360,000); in the data active = activity change above about 30%, passing the limit was not always enough
PHOSPHO1 block: PubChem AID 1565. Phosphoethanolamine/phosphocholine phosphatase (Homo sapiens), Q8TCT1. inhibition, % at 13.3 µM. actives 1.1% (n = 290,000). recombinant PHOSPHO1, absorbance phosphatase assay; in the data active = inhibition above about 60%
TPT1 inh: Candida albicans TPT1 enzyme inhibitors, primary screen, biochemical, fluorescence polarization; tRNA 2'-phosphotransferase TPT1 (Candida albicans SC5314); recombinant caTPT1, FP RNA substrate dephosphorylation; inhibition, % at 5 µM; actives 0.81% (n = 300,000);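 active = inhibition above the mean of all tested compounds plus 3 SD, set per screening campaign, cut at about 24% in these data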;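 note: plate controls were DMSO alone for no effect and ferristatin control at 100 nM for full effect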
Rpn11 confirm: Rpn11 (PSMD14) deubiquitinase inhibitors, confirmation, biochemical, fluorescence polarization, single concentration; purified human 26S proteasome, Ub4-pepOG fluorescence polarization; proteasome pretreated with epoxomicin; AID 602318, 2012; actives 29% (n = 1,900); shares compounds with Rpn11 block; inhibition, % at 20 µM
MMP-2 counter: MMP-2 enzyme inhibition, confirmation, counter-screen for RPN11 inhibitor project, biochemical, fluorescence, single concentration | recombinant MMP-2, FRET peptide cleavage fluorescence | actives 4% (n = 1,900) | inhibition, % at 20 µM | AID 602330, 2012 | shares compounds with Rpn11 block;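 note: human MMP-2 activated beforehand with APMA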
Thrombin FP: bovine thrombin protease inhibition, confirmation, counter-screen for Rpn11 inhibitor project, biochemical, fluorescence polarization, single concentration. shares compounds with Rpn11 block. bovine thrombin cleavage of Ub4-pepOG. inhibition, % at 20 µM. actives 13% (n = 1,900). AID 602333, 2012;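 active = mean inhibition at least 40% at 20 µM, or signal 3 deviations below plate average, so some actives read negative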;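 note: plate controls were thrombin with DMSO for no effect and buffer wells lacking thrombin for full effect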
Target sequence (P00735 whole entry, looked up): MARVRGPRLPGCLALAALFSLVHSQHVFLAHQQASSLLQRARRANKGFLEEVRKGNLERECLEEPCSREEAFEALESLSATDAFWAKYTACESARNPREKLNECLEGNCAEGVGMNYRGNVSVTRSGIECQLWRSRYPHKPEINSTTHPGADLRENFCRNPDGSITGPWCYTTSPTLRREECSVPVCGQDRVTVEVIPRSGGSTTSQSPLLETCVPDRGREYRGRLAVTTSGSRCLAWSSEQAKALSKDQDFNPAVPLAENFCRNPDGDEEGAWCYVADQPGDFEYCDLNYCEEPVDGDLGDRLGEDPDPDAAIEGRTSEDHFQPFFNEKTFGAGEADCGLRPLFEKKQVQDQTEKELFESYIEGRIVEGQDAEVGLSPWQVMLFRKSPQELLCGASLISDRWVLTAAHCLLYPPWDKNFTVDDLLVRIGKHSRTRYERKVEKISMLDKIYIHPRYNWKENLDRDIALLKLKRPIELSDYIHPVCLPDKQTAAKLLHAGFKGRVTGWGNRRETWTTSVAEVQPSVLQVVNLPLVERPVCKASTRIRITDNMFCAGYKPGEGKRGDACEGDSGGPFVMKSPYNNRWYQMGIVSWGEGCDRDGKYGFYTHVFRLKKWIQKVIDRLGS
Numbers without * were called inactive; . = no result shown. This is a sample that favours compounds with a hit; in the whole collection about 3.3% have one here. Cut-off read from the data, not from the text of the source, unless noted: active = inhibition above about 40%; inactive = the rest.

SMILES	CendR NRP1 mod	Fh CTSL1 inh	Rpn11 block	HNF4A DNA FP	PHOSPHO1 block	TPT1 inh	Rpn11 confirm	MMP-2 counter	Thrombin FP
CC(C)CC1c2[nH]c3ccccc3c2CCN1CCCn1cccn1 (centres undefined)	4	0	-2	2	28	1	.	.	.
CCOC(=O)C1=C(CSc2nc3c(cc2C#N)CCC3)OC(N)=C(C#N)C1c1ccccc1 (centres undefined)	-15	2	14	3	-12	4	.	.	.
O=[N+]([O-])c1ccc(-c2ccc(/C=N/Nc3nc(N4CCCCC4)nc(N4CCCCC4)n3)o2)cc1	-15	.	58*	19	-28	.	-1	-20	-14
COCCN1CN(S(=O)(=O)c2cccc(Cl)c2)c2nc3ccccc3nc21	14	2	-4	8	18	-5	.	.	.
COc1cccc(/C=N/NC(=O)c2c(C)nc3ccc(Cl)cn23)c1O	-26	0	52*	5	52	13	37	-66	-5
COc1ccc(N(C)C(=O)CC2(CC(=O)O)CCCCC2)cc1	6	-5	57*	21	21	-2	-2	-34	0
CC(NS(=O)(=O)c1ccc2c(c1)CC(=O)N2C)c1ccccc1 (centres undefined)	16	0	2	1	2	0	.	.	.
Fc1ccccc1-c1nc(-c2ccccc2)no1	2	6	46*	0	-1	1	6	11	-9
COc1cc(/C=C/c2nc3ccccc3s2)cc(OC)c1O	-40	6	47*	10	28	16	4	-19	10
c1csc(-c2nn3c(-c4ccncc4)nnc3s2)c1	.	.	.	.	-36	.	.	.	.
CC1=C(C(=O)NC(C)CCc2ccccc2)C2(CCC(C)CC2)OC1=O (centres undefined)	2	1	0	6	9	3	.	.	.
Cc1cc2nc(-c3ccco3)c(Cc3cccc(Cl)c3)n2c(C)c1Br	-37	.	.	6	.	.	.	.	.
Cc1cccc(N(C(=O)CCC(=O)Nc2nccs2)C(C(=O)NC(C)(C)C)c2ccc(O)cc2)c1 (centres undefined)	2	-2	5	2	41	-3	.	.	.
CC(=O)N(c1ccc2oc(=O)sc2c1)S(=O)(=O)c1cccc2cccnc12	14	3	85*	31*	46	-4	8	19	-9
Cc1cc(C(=O)CSc2nc(N)cc(N)n2)c(C)n1CC1CCCO1 (centres undefined)	-2	.	1	-1	.	.	.	.	.
C=CCn1c(=O)/c(=C\c2ccsc2)s/c1=C(/C#N)C(=O)NCCN1CCOCC1	-128	1	14	0	0	3	.	.	.
CCC1CCCCN1c1ccc([N+](=O)[O-])cc1/C=N/NC(=O)Cn1c2ccccc2c(=O)c2ccccc21 (centres undefined)	2	1	36*	14	14	2	25	0	8
CN(CC(=O)NC1CCN(Cc2ccccc2)CC1)S(=O)(=O)c1ccc(Br)s1	-6	-2	-1	-1	-10	2	.	.	.
COCCNC(=S)Nc1ccc2nsnc2c1	14	0	6	-1	-6	3	.	.	.
O=C(CCCN1C(=O)/C(=C/c2ccco2)SC1=S)Nc1cccc(C(=O)O)c1	-122	-1	37*	-41	6	12	-3	45*	0
Cc1noc(C)c1C(=O)Nc1cccc(S(=O)(=O)N2CCCCC2)c1	-1	.	2	0	.	.	.	.	.
CCCNC(=O)c1cc(C2CCCCN2C(=O)c2ccc3c(c2)CCO3)on1 (centres undefined)	14	.	-4	10	.	.	.	.	.
N#CC1=C2SCC(O)(c3ccccc3)N2C(=O)CC1c1cccs1 (centres undefined)	-13	8	7	1	14	-5	.	.	.
CC(=O)c1sc2nc(CSc3nncn3C)[nH]c(=O)c2c1C	-16	2	44*	1	4	6	4	-74	8
CCOC(=O)c1c(NC(=O)CSc2nc3cccnc3n2C)sc(C(C)=O)c1C	-3	-1	35*	7	41	8	21	-23	-5
SMILES	CendR NRP1 mod	Fh CTSL1 inh	Rpn11 block	HNF4A DNA FP	PHOSPHO1 block	TPT1 inh	Rpn11 confirm	MMP-2 counter	Thrombin FP
COc1ccc(-c2cc(CC3(C(=O)O)CCN(C(=O)OC(C)(C)C)CC3)on2)c(OC)c1	-11	7	-4	0	-7	-2	.	.	.
Nc1nc2ccccc2n1C(=O)c1ccco1	-1	.	48*	12	-5	.	-5	-37	-14
COc1cc(NC(=O)CCn2c(=S)[nH]c3ccccc3c2=O)cc(OC)c1OC	-16	.	64*	19	.	.	103*	39	11
C=CCn1c(C#N)c(N)sc1=N	-95	1	45*	19	18	11	5	-33	-14
COc1ccc(O)c(C(=O)c2cc(C#N)c(=O)n(Cc3ccccc3)c2)c1	-10	1	5	0	2	4	.	.	.
Cc1nc(SCc2nc3ccc(Br)cc3[nH]2)c2oc3ccccc3c2n1	-12	.	52*	0	.	.	44*	-19	16
Cc1cc(O)c(C(C)C)cc1N=Cc1ccccc1O	-68	-1	45*	21	20	-1	25	-20	24
CCOC(=O)N1CCC(N2Cc3cccc(C(=O)NCc4ccc(C)cc4)c3C2=O)CC1	-12	-2	1	3	1	1	.	.	.
C=CCn1c(SCC(N)=O)nnc1-c1cc(Br)ccc1O	-7	-1	-5	-4	11	-3	.	.	.
COc1ccc(-c2[nH]c(-c3ccc(C)cc3)nc2SCC(=O)Nc2nccs2)cc1	-1	-1	84*	30*	-20	-1	6	37	-3
Cc1cc(C)c(S(=O)(=O)n2ccc(-c3ccc(OCCN(C)c4ccccn4)cc3)n2)c(C)c1	11	3	92*	2	8	-2	-39	-14	-13

Source: PubChem (several laboratories)
